Results: PubChem BioAssay AID434970 (Sanford-Burnham Center for Chemical Genomics, 2010)
The campaign covered roughly 11,000 compounds. About 310 (2.8%) were called active. No stated cut-off is given here; in the data, active means activity change below about -85%; inactive means the rest. Shown is part of a subset that was picked to be rich in actives.

These molecules were tested on intestinal alkaline phosphatase [Mus musculus] (assay: activators of mouse IAP, confirmation, biochemical, luminescence, single concentration (AID 434970)). Conditions: purified mouse IAP, CDP-Star luminescence, 30 min, at 10 µM; activation factor: measured here: IAP activation factor, stronger effect = higher value; activity change, negative = activation: stronger effect = lower value.
COc1ccc(CCNC(=O)CC2COc3ccccc3O2)cc1OC (stereo not given) was tested, and the activation factor was 1.06 and the activity change, negative = activation was -5.55% (inactive). For C[C@H](CO)N1C[C@H](C)[C@@H](CN(C)C(=O)NC2CCCCC2)Oc2ccc(NC(=O)Nc3ccccc3)cc2C1=O, the activation factor was 2 and the activity change, negative = activation was -99.6% (active). O=C(Nc1ccc(F)cc1)Nc1csc2ccccc12 was tested, and the activation factor was 1.94 and the activity change, negative = activation was -93.7% (inactive). For Cc1ccc(N2C(=O)/C(=C/c3ccco3)SC2=S)cc1, the activation factor was 0.396 and the activity change, negative = activation was 60.5% (inactive). In the case of COc1ccc(C2=NOC(Cn3nc(-c4ccccc4)cc3C(=O)NCc3cccc(C(F)(F)F)c3)C2)cc1 (stereo not given), the activation factor is reported as 1.83 and the activity change, negative = activation is reported as -83.5% (inactive). For COc1cc2c(cc1NC(=O)Nc1ccc(C)cc1)oc1ccccc12, the activation factor was 1.18 and the activity change, negative = activation was -18.4% (inactive). With Cc1ccc(NC(=O)N2CCC(NC(=O)c3ccccc3C)CC2)cc1 the activation factor was 0.993 and the activity change, negative = activation was 0.7% (inactive). C=C(C)c1cccc(C(C)(C)NC(=O)NCC2COCCO2)c1 (stereo not given) was tested, and the activation factor was 1.09 and the activity change, negative = activation was -9.1% (inactive). In the case of O=C(CCl)Oc1ccc2occ(C(=O)c3cccs3)c2c1, the activation factor is reported as 0.89 and the activity change, negative = activation is reported as 11% (inactive). In the case of CCN(c1ccccc1)S(=O)(=O)c1ccc(NCC2COc3ccccc3O2)nc1 (stereo not given), the activation factor is reported as 1.29 and the activity change, negative = activation is reported as -28.6% (inactive). In the case of CCc1cccc(CN2CCC(CNC(=O)Nc3ccc(Cl)cc3)CC2)c1, the activation factor is reported as 1.68 and the activity change, negative = activation is reported as -67.9% (inactive). In the case of COc1ccccc1-c1nnc(SCCN2CCOCC2)n1-c1ccc(C)cc1, the activation factor is reported as 0.947 and the activity change, negative = activation is reported as 5.3% (inactive). In the case of CCOC(=O)C1=CN(CC)S(=O)(=O)NC1c1ccc(F)c(Cl)c1 (stereo not given), the activation factor is reported as 1.1 and the activity change, negative = activation is reported as -9.6% (inactive). Cc1cc(NC(=O)Nc2cc(C)nn2-c2ccccc2)n(-c2ccccc2)n1 was tested, and the activation factor was 0.992 and the activity change, negative = activation was 0.75% (inactive). In the case of CC(C)C(=O)Nc1nnc(SCC(=O)NCc2cccs2)s1, the activation factor is reported as 0.976 and the activity change, negative = activation is reported as 2.4% (inactive). With COC(=O)c1c(N)n(CCCN2CCOCC2)c2nc3ccccc3nc12 the activation factor was 0.983 and the activity change, negative = activation was 1.65% (inactive). With OC[C@@H]1[C@@H](c2ccc(F)cc2)C(c2cccc(Cl)c2)=NN1c1ccccc1 the activation factor was 1.96 and the activity change, negative = activation was -96.2% (inactive). CN1CCN(c2ccc(Cl)cc2NC(=O)c2ccc(S(=O)(=O)N3CCCCCC3)cc2)CC1 was tested, and the activation factor was 0.982 and the activity change, negative = activation was 1.75% (inactive). For Cc1cc(NC(=O)Nc2ccc(Cl)c(Cl)c2)n(-c2ccccc2)n1, the activation factor was 2.79 and the activity change, negative = activation was -179% (active). In the case of COc1ccc(NC2=C(C(C)=O)C(c3ccc(OC)c(OC)c3)C(C(C)=O)C(C)(O)C2)cc1 (stereo not given), the activation factor is reported as 1.08 and the activity change, negative = activation is reported as -7.85% (inactive). For NCCCCCc1nnc(SCC(=O)c2ccc(Cl)cc2)o1, the activation factor was 1.08 and the activity change, negative = activation was -7.9% (inactive). COc1cccc(-c2csc(NC(=O)Nc3ccccc3)n2)c1 was tested, and the activation factor was 2.11 and the activity change, negative = activation was -111% (active). C#CCOCCOCCOCCNc1nc(N2CCN(C(=O)CCCCCCCCCCNC(=O)Cn3cc(C[C@@H](C)O)nn3)CC2)nc(N2CCN(C(=O)CCCCCCCCCCNC(=O)[C@@H](CCSC)n3cc(CCO)nn3)CC2)n1 was tested, and the activation factor was 1.97 and the activity change, negative = activation was -96.8% (active). In the case of Cn1cc(CN2CCC(C(=O)Nc3cccc(-c4cccc(F)c4)c3)CC2)cn1, the activation factor is reported as 2.29 and the activity change, negative = activation is reported as -129% (active). For COc1cccc(NC(=O)CCN2CCN(c3ccccc3F)CC2)c1, the activation factor was 1.09 and the activity change, negative = activation was -8.65% (inactive). In the case of Cc1ccc(NC(=O)CNc2ccc(OC(C)C)cc2)cc1, the activation factor is reported as 0.9 and the activity change, negative = activation is reported as 10% (inactive). With Cc1ccc(SCc2nc3ccccc3n2CC(=O)Nc2ccccc2)cc1 the activation factor was 1.56 and the activity change, negative = activation was -56% (inactive). With O=C(NCCc1ccc(F)cc1)N1CCOCC1 the activation factor was 1.01 and the activity change, negative = activation was -0.6% (inactive). In the case of COc1ccc(COC(=O)Nc2cc3c(C(F)(F)F)nn(C)c3s2)cc1, the activation factor is reported as 1.23 and the activity change, negative = activation is reported as -23.1% (inactive). For Cc1cc(C)cc(NC(=O)NC2CCCCCCC2)c1, the activation factor was 3.37 and the activity change, negative = activation was -237% (active). In the case of O=C(CCn1cnc2ccccc2c1=O)Nc1cccc(Cl)c1, the activation factor is reported as 1.01 and the activity change, negative = activation is reported as -1.4% (inactive). For COc1ccc(-c2nnc(SCC(=O)N3CCOCC3)n2C)cc1OC, the activation factor was 1.07 and the activity change, negative = activation was -7.45% (inactive). COc1ccc(S(=O)(=O)Nc2cc(C(C)C)c(O)cc2C)cc1 was tested, and the activation factor was 0.996 and the activity change, negative = activation was 0.45% (inactive). For CC[C@]12c3[nH]c4cc(CCC(=O)N(C)C)ccc4c3CCN1C(=O)[C@@H](CC(=O)NC/C=C(\C)CCC=C(C)C)C[C@@H]2C(=O)N1CCN(C(=O)C2CC2)CC1, the activation factor was 1.09 and the activity change, negative = activation was -9.3% (inactive). CC[C@]12c3[nH]c4ccc(Cl)cc4c3CCN1C(=O)[C@@H](CC(=O)NCCC1=CCCCC1)C[C@@H]2C(=O)N1CCN(C(=O)c2ccco2)CC1 was tested, and the activation factor was 1.08 and the activity change, negative = activation was -8.45% (inactive). For O=C(Nc1ccc(C(=O)N2CCCCC2)cc1)Nc1cccc(Cl)c1, the activation factor was 2.39 and the activity change, negative = activation was -139% (active). S=C(NCc1ccccc1)Nc1cccc(Cl)c1 was tested, and the activation factor was 1.4 and the activity change, negative = activation was -40.5% (inactive). In the case of COC(=O)[C@H](C)N(Cc1ccc(Cl)c(Cl)c1)S(=O)(=O)CCNC1CCCC1, the activation factor is reported as 0.943 and the activity change, negative = activation is reported as 5.7% (inactive). For N#CCc1ccc(NC(=O)Nc2cccc(Cl)c2)cc1, the activation factor was 1.88 and the activity change, negative = activation was -87.6% (inactive). With CCC(C)OC(=O)C1=C(C)NC2=C(C(=O)C(C(=O)OC)C(C)C2)C1c1ccc(N(C)C)cc1 (stereo not given) the activation factor was 1.06 and the activity change, negative = activation was -6.35% (inactive).
